The values below come from PubChem BioAssay (NCATS).

Assay [1] is described as follows: Primary qHTS for inhibitors of nuclear receptor binding SET domain protein 2 (NSD2) in an isogenic RCH-ACV NSD2 p.E1099K mutant (9B) (AID 1645876). Note: nearly all actives have a fitted effect of over 70% in size. On the technique in general: qHTS replaces the single test concentration by a dilution series.
The nature of assay [2]: Primary qHTS for inhibitors of nuclear receptor binding SET domain protein 2 (NSD2) in an RCH-ACV wild type WT cells (2C) (AID 1645877). Note: nearly all actives have a fitted effect of over 70% in size.
Assay [3] has as its target Glutathione peroxidase 1 (Homo sapiens) (UniProt P07203). Description: Primary qHTS Assay for Inhibitors of Recombinant Selenoprotein Glutathione Peroxidase 1 (GPX1) (AID 1845191). Note: nearly all actives have a fitted effect of over 65% in size. Put shortly:
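GPX1 10 nM, GR 100 nM, GSH 1 mM, NADPH 0.5 mM, CHP 0.5 mM (final). 30-min cpd preincubation, RT. Ex340/Em450 read t=0, t=15 min.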

Assay [4] deals with Phospholipid hydroperoxide glutathione peroxidase GPX4 (Homo sapiens) (UniProt P36969). Briefly: Primary qHTS Assay for Inhibitors of Recombinant Selenoprotein Glutathione Peroxidase 4 (GPX4) (AID 1845192). Note: nearly all actives have a fitted effect of over 65% in size. Put shortly:
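qHTS, GR-coupled: GPX4 200 nM + cpd 30 min RT → GSH 1 mM, NADPH 0.5 mM, GR 100 nM → CHP 0.5 mM start; fluor 340/450 at t0 and t15 min; no-enzyme wells as control.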

Assay [5] can be described thus: qHTS drug screen for cell cycle checkpoint inhibitors in PARPi-resistant BRCA-mutant ovarian cancer cell lines. (AID 1963452; calls by dose curve). Conditions: PEO1/OlaR viability, CellTiter-Glo luminescence, 96 h; for Z-AUC: stronger effect = lower value. Put shortly:
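PEO1, PEO4 and PEO1/OlaR ovarian cancer cells, 600 per well, exposed 96 h at 37C to a dilution series. Viability read by CellTiter-Glo luminescence, normalized to DMSO and empty wells; activity summarized as Z-AUC.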

Where [6] appears, read: measured here: PEO1 parental Z-AUC.

Inconclusive results are not listed. Activity calls are given as the source filed them. Unless noted, calls come from the whole dose curve; as a rule, active = well fitted curve in the direction sought with a large enough effect; inconclusive = small, poorly fitted or top-dose-only effect, or another doubt; inactive = no such curve, though single readings can be large; an effect the other way counts as inactive or inconclusive. Where a SMILES comes first, the peptide text is derived from it. [ ]: non-standard residue; d: D form. Dip = N[C@H](C(=O)O)C(c1ccccc1)c1ccccc1
Potency is the fitted concentration of half-maximal effect.

Sequence of Glutathione peroxidase 1 (Homo sapiens) (P07203 whole entry, looked up): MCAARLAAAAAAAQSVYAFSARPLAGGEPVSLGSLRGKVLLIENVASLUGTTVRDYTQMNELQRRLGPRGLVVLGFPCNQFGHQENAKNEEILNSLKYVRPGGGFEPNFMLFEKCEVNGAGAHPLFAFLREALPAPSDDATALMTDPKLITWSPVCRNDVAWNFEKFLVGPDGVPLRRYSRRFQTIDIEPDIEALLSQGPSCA
Sequence of Phospholipid hydroperoxide glutathione peroxidase GPX4 (Homo sapiens) (P36969 whole entry, looked up): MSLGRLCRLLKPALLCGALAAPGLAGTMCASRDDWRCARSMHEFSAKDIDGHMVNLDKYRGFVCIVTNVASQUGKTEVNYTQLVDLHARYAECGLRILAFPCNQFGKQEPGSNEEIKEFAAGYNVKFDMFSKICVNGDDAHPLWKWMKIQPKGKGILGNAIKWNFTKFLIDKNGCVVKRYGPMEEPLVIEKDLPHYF

`Nc1ncccc1-c1nc2ccc(-c3ccccc3)nc2n1-c1ccc(C2(N)CCC2)cc1`: the Potency was 0.118 µM (active) in assay [1], 0.186 µM (active) in assay [2], 23 µM (active) in assay [3] and 22.7 µM (active) in assay [4]. Moreover, the figures for the Z-AUC in assay [5], in assay [5] (setting [6]) and in assay [5] (measured here: PEO4 Z-AUC) were -0.599 (inactive), -0.0298 and -0.137, respectively.

As to `C=CC(=O)N[C@H]1CN(c2nc(Nc3cn(C)nc3OC)c3ncn(C)c3n2)C[C@@H]1F`, the Potency in assay [1] was 14.8 µM (active); in assay [2] it was 20.9 µM (active). Further, the Potency entry in assay [3] and in assay [4] was “inactive” in each case. The Z-AUC in assay [5] was 0.581 (inactive); in assay [5] (setting [6]) it was 0.0382; in assay [5] (measured here: PEO4 Z-AUC), 0.231.

Consider `NCCCC[C@H](NC(=O)[C@@H](NC(=O)[C@H](Cc1c[nH]c2ccccc12)NC(=O)[C@H](CCCCN)NC(=O)[C@H](CCCCN)NC(=O)[C@H](Cc1c[nH]c2ccccc12)NC(=O)[C@H](Cc1c[nH]c2ccccc12)NC(=O)[C@H](CCCCN)NC(=O)[C@@H](N)CCCCN)C(c1ccccc1)c1ccccc1)C(N)=O` (H-KKWWKKW[Dip]K-NH2), for which the Potency in assay [1] was 13.2 µM (active); in assay [2], 20.9 µM (active). Also, the Potency result in assay [3] and in assay [4] was “inactive” each time. Moreover, the Z-AUC in assay [5] is 0.988 (inactive); in assay [5] (setting [6]) it was 0.826; in assay [5] (measured here: PEO4 Z-AUC), 0.857.

Consider `CC(C)(C)NC(=O)c1cncn1C1CCN(c2ccc(-c3nnc(C(F)(F)F)o3)cn2)CC1`, for which the Potency is 2.63 µM (active) in assay [1] and 2.35 µM (active) in assay [2]. The Potency result in assay [3] and in assay [4] was “inactive” each time. Also, the Z-AUC is -0.537 (inactive) in assay [5], 0.427 in assay [5] (setting [6]) and 0.071 in assay [5] (measured here: PEO4 Z-AUC).

In the case of `C=CC(=O)Nc1ccc(F)c(-c2ncnc3[nH]cc(C(=O)OCC)c23)c1`, the values for the Potency in assay [1] and in assay [2] were 16.6 µM (active) and 14.8 µM (active), respectively. Moreover, the Potency result in assay [3] and in assay [4] was “inactive” in each case. Besides, the Z-AUC is 0.543 (inactive) in assay [5], 0.95 in assay [5] (setting [6]) and 0.747 in assay [5] (measured here: PEO4 Z-AUC).

As for `CCC(=O)NC[C@H](Cc1ccc(OCCc2nc(-c3ccccc3)oc2C)cc1)N/C(C)=C\C(=O)c1ccc(C(F)(F)F)cc1`, the Potency result in assay [1], in assay [2], in assay [3] and in assay [4] was “inactive” in each case. The Z-AUC in assay [5] is 0.763 (inactive); in assay [5] (setting [6]), 0.398; in assay [5] (measured here: PEO4 Z-AUC), 0.423.

Turning to `Cc1cc(OCCCc2c3n(c4c(-c5c(C)nn(C)c5C)c(Cl)ccc24)[C@H](C)CN(c2cn(C)c4ccc(C(=O)O)cc24)C3=O)cc(C)c1Cl`, the Potency is 4.68 µM (active) in assay [1], 2.09 µM (active) in assay [2] and 3.21 µM (active) in assay [4]. In addition, the Potency result in assay [3] was “inactive”. The Z-AUC is 1.46 (inactive) in assay [5], 0.906 in assay [5] (setting [6]) and 1.25 in assay [5] (measured here: PEO4 Z-AUC).

For `N#Cc1cc2cc(CN3CCC(Nc4ncnc5sc(CC(F)(F)F)cc45)CC3)c(O)cc2n1Cc1cn[nH]c1`, the Potency in assay [1] was 13.2 µM (active); in assay [2], 11.8 µM (active). The Potency entry in assay [3] and in assay [4] was “inactive” throughout. The results for the Z-AUC in assay [5], in assay [5] (setting [6]) and in assay [5] (measured here: PEO4 Z-AUC) were -1.24 (inactive), -1.35 and -1.55, respectively.

As for `C=C1[C@H](OC(=O)/C=C(\C)CC)C[C@@H](C(C)C)[C@@H]2[C@H]([C@@H](C)OC(C)=O)C(=O)C[C@@H]12`, the Potency result in assay [1], in assay [2], in assay [3] and in assay [4] was “inactive” throughout. Further, the figures for the Z-AUC in assay [5], in assay [5] (setting [6]) and in assay [5] (measured here: PEO4 Z-AUC) were 1.28 (inactive), 0.917 and 1.09, respectively.

As for `C/C(=C\c1csc(C)n1)[C@@H]1C[C@@H]2O[C@]2(C)CCC[C@H](C)[C@H](O)[C@@H](C)C(=O)C(C)(C)[C@@H](O)CC(=O)N1`, the Potency is 0.934 µM (active) in assay [1] and 0.742 µM (active) in assay [2]. Further, the Potency result in assay [3] and in assay [4] was “inactive” throughout. Besides, the Z-AUC is -0.955 (inactive) in assay [5], -1.61 in assay [5] (setting [6]) and -1.78 in assay [5] (measured here: PEO4 Z-AUC).

In the case of `CC[C@H](C)[C@@H]([C@@H](CC(=O)N1CCC[C@H]1[C@H](OC)[C@@H](C)C(=O)N[C@@H](Cc1ccccc1)c1nccs1)OC)N(C)C(=O)[C@@H](NC(=O)[C@H](C(C)C)N(C)C)C(C)C`, the Potency result in assay [1], in assay [2], in assay [3] and in assay [4] was “inactive” in each case. For the same molecule, the Potency in assay [5] was 27.5 µM (active). Besides, the Z-AUC in assay [5] (setting [6]) is -3.14; in assay [5] (measured here: PEO4 Z-AUC), -2.96.

As for `Cc1ccc(Nc2nnc(Cc3ccncc3)c3ccccc23)cc1Br`, the figures for the Potency in assay [1] and in assay [2] were 14.8 µM (active) and 13.2 µM (active), respectively. For the same molecule, the Potency result in assay [3] and in assay [4] was “inactive” each time. The Z-AUC is 0.372 (inactive) in assay [5], 0.414 in assay [5] (setting [6]) and -0.215 in assay [5] (measured here: PEO4 Z-AUC).

For `Cc1ccc(-n2nc(C(C)(C)C)cc2NC(=O)NCc2cc(F)ccc2Oc2ccc3c(cnn3CCO)c2)cc1`, the Potency in assay [1] was 16.6 µM (active); in assay [2], 14.8 µM (active). Besides, the Potency result in assay [3] and in assay [4] was “inactive” each time. The results for the Z-AUC in assay [5], in assay [5] (setting [6]) and in assay [5] (measured here: PEO4 Z-AUC) were 1.04 (inactive), 0.682 and 0.464, respectively.

For `CC[C@H](Nc1ncnc2nc[nH]c12)c1oc2ccccc2c(=O)c1-c1cccc(F)c1`, the Potency was 1.32 µM (active) in assay [1] and 1.48 µM (active) in assay [2]. Further, the Potency entry in assay [3] and in assay [4] was “inactive” throughout. Further, the results for the Z-AUC in assay [5], in assay [5] (setting [6]) and in assay [5] (measured here: PEO4 Z-AUC) were 0.58 (inactive), 0.184 and 0.542, respectively.

For `C[C@@H](C(=O)Nc1ccc(Cl)cc1)C1CCC(c2ccnc3ccc(F)cc23)CC1` (stereo partly specified), the Potency in assay [1] is 14.8 µM (active); in assay [2], 13.2 µM (active). For the same molecule, the Potency entry in assay [3] and in assay [4] was “inactive” each time. The Z-AUC in assay [5] was -1.08 (inactive); in assay [5] (setting [6]) it was -1.14; in assay [5] (measured here: PEO4 Z-AUC), -0.907.

Consider `O=C(c1ccc(Nc2nc(C3CC3)cn3c(-c4cn[nH]c4)cnc23)c(F)c1)N1CCOCC1`, for which the Potency in assay [1] and in assay [2] was 9.34 µM (active) each time. The Potency entry in assay [3] and in assay [4] was “inactive” throughout. In addition, the figures for the Z-AUC in assay [5], in assay [5] (setting [6]) and in assay [5] (measured here: PEO4 Z-AUC) were 0.98 (inactive), 0.912 and 1.07, respectively.

In the case of `C=C1C(=O)OC2/C=C(/C)CC/C=C(/C)CCC12` (stereo unspecified), the values for the Potency in assay [1] and in assay [2] were 11.8 µM (active) and 8.33 µM (active), respectively. Besides, the Potency entry in assay [3] and in assay [4] was “inactive” each time. The Z-AUC in assay [5] is 1.69 (inactive); in assay [5] (setting [6]), 1.29; in assay [5] (measured here: PEO4 Z-AUC), 1.11.

Turning to `c1ccc2c(-c3cnn4cc(-c5ccc(OCCN6CCOCC6)cc5)cnc34)ccnc2c1`, the Potency was 3.62 µM (active) in assay [1] and 3.23 µM (active) in assay [2]. Further, the Potency result in assay [3] and in assay [4] was “inactive” throughout. The Z-AUC in assay [5] is -1.41 (inactive); in assay [5] (setting [6]), -1.08; in assay [5] (measured here: PEO4 Z-AUC), -0.99.
